Screens as filed in PubChem BioAssay.
An excerpt weighted towards active compounds, which were near 0.84% of everything screened.
PPARg SRC3 recr: PPARgamma-driven SRC-3 recruitment agonism; 0.26% of 200,000 active; biochemical PPARgamma/SRC-3 coactivator recruitment assay; AID 731; activation, % at 8 µM; in the data active = activation above about 23%;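 note: 0% = DMSO and 100% = reference agonist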
TR-FRET SRC-2 ct: flags TR-FRET format artefacts in PPARgamma SRC-2 recruitment agonist screen; TR-FRET artefact counter-screen; stronger effect = higher value; TR-FRET ratio at 8 µM; 0.4% of 200,000 active; in the data active = TR-FRET ratio above about 2000
SRC1 TRFRET art: TR-FRET artefact, counter-screen to PPARgamma/SRC-1 agonist assay; 0.34% of 99,000 active; TR-FRET detection artefact counter-screen, emission ratio; stronger effect = higher value; TR-FRET ratio at 8 µM; in the data active = TR-FRET ratio above about 2300
PPARg SRC-2 ag: PPARgamma-driven SRC-2 recruitment agonism. P37231. PPARgamma LBD-SRC-2 recruitment, biochemical. activation, % at 8 µM. 0.34% of 200,000 active. AID 1032;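 note: 0% = vehicle and 100% = reference agonist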
PPARg SRC1 recr: agonists of human PPARgamma SRC-1 coactivator recruitment; PPARgamma-SRC-1 coactivator recruitment biochemical assay; P37231; 0.41% of 200,000 active; AID 631; activation, % at 8 µM; in the data active = activation above about 19%;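 note: 0% = DMSO and 100% = reference agonist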
SRC3 TRFRET art: TR-FRET artefact, counter-screen to PPARgamma/SRC-3 agonist assay; 0.39% of 99,000 active; PPARgamma/SRC-3 format; stronger effect = higher value; TR-FRET ratio at 8 µM; in the data active = TR-FRET ratio above about 2000
PPARg SRC2 conf: confirmation of agonists of SRC-2 recruitment by human PPARgamma. shares compounds with PPARg SRC3 recr. biochemical SRC-2 recruitment by PPARgamma. activation, % at 8 µM. 52% of 790 active. AID 1297;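 note: 0% = vehicle alone and 100% = reference agonist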
PPARg SRC1 conf: human PPARgamma SRC-1 recruitment agonism, confirmation | 43% of 790 active | shares compounds with PPARg SRC3 recr | PPARgamma–SRC-1 coactivator recruitment biochemical assay | activation, % at 8 µM | AID 1300; in the data active = activation above about 20%;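 note: 0% = vehicle wells and 100% = reference agonist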
PPARg SRC3 ag: human PPARgamma SRC-3 recruitment agonism, confirmation; shares compounds with PPARg SRC3 recr; biochemical PPARgamma-SRC-3 coactivator recruitment, agonist mode; activation, % at 8 µM; 29% of 790 active; AID 1301; in the data active = activation above about 24%;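 note: 0% = vehicle wells and 100% = reference agonist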
Target sequence (P37231 whole entry, looked up): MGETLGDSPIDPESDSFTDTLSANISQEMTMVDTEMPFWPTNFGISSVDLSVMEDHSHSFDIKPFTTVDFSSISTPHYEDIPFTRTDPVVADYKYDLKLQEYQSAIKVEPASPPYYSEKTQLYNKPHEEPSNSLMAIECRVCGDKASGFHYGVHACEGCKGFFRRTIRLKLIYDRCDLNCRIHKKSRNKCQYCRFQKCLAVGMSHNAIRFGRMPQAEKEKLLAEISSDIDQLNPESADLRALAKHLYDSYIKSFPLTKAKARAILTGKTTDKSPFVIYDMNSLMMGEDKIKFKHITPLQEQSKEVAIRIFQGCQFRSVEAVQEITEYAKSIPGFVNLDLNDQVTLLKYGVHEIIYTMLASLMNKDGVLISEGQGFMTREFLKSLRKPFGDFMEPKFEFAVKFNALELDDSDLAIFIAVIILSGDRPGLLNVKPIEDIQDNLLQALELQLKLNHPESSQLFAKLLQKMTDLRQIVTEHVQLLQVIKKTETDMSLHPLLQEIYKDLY
Target sequence (Q9Y6Q9 whole entry, looked up): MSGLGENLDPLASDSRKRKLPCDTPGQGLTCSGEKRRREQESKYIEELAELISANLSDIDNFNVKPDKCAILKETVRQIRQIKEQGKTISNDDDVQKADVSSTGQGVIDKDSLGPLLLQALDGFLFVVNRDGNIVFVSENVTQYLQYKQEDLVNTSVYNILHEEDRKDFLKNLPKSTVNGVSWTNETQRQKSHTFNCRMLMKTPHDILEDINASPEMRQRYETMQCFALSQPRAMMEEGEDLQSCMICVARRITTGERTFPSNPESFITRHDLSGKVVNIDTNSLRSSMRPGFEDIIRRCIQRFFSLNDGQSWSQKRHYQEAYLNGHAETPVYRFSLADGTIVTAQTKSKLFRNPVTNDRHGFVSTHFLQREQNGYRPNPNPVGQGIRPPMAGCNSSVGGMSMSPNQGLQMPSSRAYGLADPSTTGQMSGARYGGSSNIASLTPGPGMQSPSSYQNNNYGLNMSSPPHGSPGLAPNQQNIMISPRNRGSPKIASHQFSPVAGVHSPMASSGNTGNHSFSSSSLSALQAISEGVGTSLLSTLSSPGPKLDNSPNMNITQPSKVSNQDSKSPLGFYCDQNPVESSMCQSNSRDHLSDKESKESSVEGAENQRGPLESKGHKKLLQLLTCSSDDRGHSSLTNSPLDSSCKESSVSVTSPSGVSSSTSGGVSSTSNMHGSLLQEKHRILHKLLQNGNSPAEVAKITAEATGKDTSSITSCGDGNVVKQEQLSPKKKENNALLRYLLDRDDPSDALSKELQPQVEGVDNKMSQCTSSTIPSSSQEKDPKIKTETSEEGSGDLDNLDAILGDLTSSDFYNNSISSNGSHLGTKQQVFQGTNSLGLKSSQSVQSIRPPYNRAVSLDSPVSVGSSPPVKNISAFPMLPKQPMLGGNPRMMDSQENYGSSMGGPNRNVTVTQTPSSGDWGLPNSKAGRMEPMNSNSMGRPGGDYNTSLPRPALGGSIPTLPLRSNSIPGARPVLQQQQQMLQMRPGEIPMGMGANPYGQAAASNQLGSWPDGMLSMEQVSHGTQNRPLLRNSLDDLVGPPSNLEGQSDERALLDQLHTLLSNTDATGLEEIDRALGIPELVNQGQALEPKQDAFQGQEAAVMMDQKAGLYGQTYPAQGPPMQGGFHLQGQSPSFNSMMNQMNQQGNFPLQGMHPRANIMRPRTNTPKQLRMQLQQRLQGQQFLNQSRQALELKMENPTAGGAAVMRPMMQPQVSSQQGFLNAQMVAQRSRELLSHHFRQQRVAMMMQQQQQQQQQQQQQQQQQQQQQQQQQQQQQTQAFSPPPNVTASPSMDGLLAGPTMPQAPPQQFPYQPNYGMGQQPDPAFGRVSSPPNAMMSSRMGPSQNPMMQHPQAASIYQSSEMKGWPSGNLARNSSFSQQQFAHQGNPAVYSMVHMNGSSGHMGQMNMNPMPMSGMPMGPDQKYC
* marks the source's active call; other numbers are inactive results; nt = no result shown. Cut-off read from the data, not from the text of the source, unless noted: active = activation above about 22%; inactive = the rest.

SMILES | PPARg SRC3 recr | TR-FRET SRC-2 ct | SRC1 TRFRET art | PPARg SRC-2 ag | PPARg SRC1 recr | SRC3 TRFRET art | PPARg SRC2 conf | PPARg SRC1 conf | PPARg SRC3 ag
Cc1sccc1C1C(C#N)=C(N)SC(N)=C1C#N | 33* | 1861 | nt | 22* | 10 | nt | 4 | 1 | 5
Cc1ccc(C)c(-n2c3nc(=O)[nH]c(=O)c-3cc3cc([N+](=O)[O-])ccc32)c1 | 23* | 1510 | 1662 | -3 | 13 | 1545 | 11 | 13 | 21
Cn1c(C(=O)OCC(=O)NCc2ccco2)cc2sccc21 | -2 | 1382 | nt | 2 | -4 | nt | nt | nt | nt
COc1ccc(/C=C2/C(=O)N(Cc3ccccc3)N=C2C)cc1 | 4 | 1595 | 1736 | 0 | 1 | 1500 | nt | nt | nt
CC(C)(C)c1ccc(OCC(=O)Nc2ccc3c4c(cccc24)C(=O)NC3=O)cc1 | 33* | 1795 | 2184 | 14 | 14 | 1741 | 13 | 14 | 10
CN(C)c1ccc(/C=C/c2ccncc2)cc1 | 10 | 1455 | nt | 3 | -4 | nt | nt | nt | nt
N#CC1=C2SCN(Cc3ccccc3)CN2C(=O)CC1c1cccs1 (stereo not drawn) | 26* | 2063* | nt | 23* | 13 | nt | 23* | 15 | 15
CCOC(=O)N1CCN(C(=O)CSc2ccc(-c3ccncc3)nn2)CC1 | 10 | 1626 | 1588 | 0 | -3 | 1541 | nt | nt | nt
CCn1c(=O)cc(SCC(=O)N2CCCCC2)c2ccccc21 | 52* | 2691* | nt | 48* | 44* | nt | 37* | 23* | 26*
O=C(c1ccc(Cl)cc1)c1cnc(-c2ccc(Cl)cc2)s1 | 7 | 1525 | nt | -3 | 8 | nt | nt | nt | nt
CN1C(=O)SC(Nc2ccc(F)cc2)C1=O (stereo not drawn) | 4 | 1443 | nt | 11 | 5 | nt | nt | nt | nt
Fc1ccccc1NC(=S)Nc1ccc(Br)cc1 | 1 | 1426 | 1672 | -8 | 1 | 1552 | nt | nt | nt
CCN(CC)c1ccc2cc(-c3nc4ccccc4n3C)c(=O)oc2c1 | 10 | 1610 | nt | 1 | -1 | nt | nt | nt | nt
Cc1cc(N/C(=N\S(=O)(=O)c2ccc(Cl)cc2)c2ccc(F)cc2)no1 | -2 | 1723 | 2110 | 5 | 4 | 1460 | nt | nt | nt
COc1ccccc1OCC(=O)Nc1nnc(-c2ccco2)s1 | 35* | 2199* | nt | 31* | 28* | nt | 24* | 21* | 15
c1ccc(-c2nnsc2-c2ncc[nH]2)cc1 | 1 | 1496 | 1803 | 2 | -5 | 1443 | nt | nt | nt
Cc1ccccc1-c1ccc(C=Nc2c(C)n(C)n(-c3ccccc3)c2=O)o1 | 20 | 2051* | nt | 35* | 24* | nt | 24* | 19 | 17
CCOC(=O)CCC(NC(=O)c1ccc(NCN2C(=O)c3ccccc3C2=O)cc1)C(=O)OCC (stereo not drawn) | 22 | 1572 | nt | 10 | 29* | nt | 14 | 28* | 21
S=c1nc(-c2cccc(Cl)c2)[nH][nH]1 | 7 | 1956 | 2102 | 28* | 16 | 2145* | 24* | 21* | 17
O=C(CSc1ccccc1)Nc1ccc(C(=O)Nc2ccc(O)cc2)cc1 | 18 | 1725 | 1849 | 37* | 26* | 1821 | 30* | 22* | 18
CSc1nnc(-c2ccccc2SC)o1 | 14 | 1917 | 2301 | 20 | 22* | 2050 | 19 | 12 | 8
CCOC(=O)CC(=O)CSc1ncnc2c1oc1ccccc12 | 138* | 3929* | nt | 87* | 96* | nt | 55* | 36* | 37*
CCOc1cc(NC(=O)C2CCCCC2)c(OCC)cc1NC(=O)c1ccco1 | 11 | 1631 | nt | -1 | 4 | nt | nt | nt | nt
CCO[C@@H]1OC(C(=O)N2CCOCC2)=C[C@H](c2cn(C(C)=O)c3ccccc23)[C@H]1CCCO | 0 | 1484 | 1602 | -1 | -1 | 1536 | nt | nt | nt
CCOc1ccccc1N1CCN(c2nc(N)c(C#N)c(CC#N)c2C#N)CC1 | 29* | 1666 | nt | 16 | 8 | nt | 3 | 1 | 2
COc1ccccc1Nc1nc2ccccc2[nH]1 | 27* | 1580 | nt | 8 | 11 | nt | 8 | 7 | 4
